Experiment [1] in a line: A CellTox Green Cytotoxicity Assay to monitor cytotoxicity in HEK293 cells - 40 hour (AID 1224871). Also: nearly all actives have a fitted effect of over 45% in size. Also: potency is read from the fitted curve at half-maximal effect. The procedure, abridged: (§1)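 Nonlytic real-time cytotoxicity: HEK293 + CellTox Green reagent plated, 5 h preincubation, pintool compound addition (23 nL in DMSO), 37 C for 40 h, fluorescence measured at successive time points.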
The nature of experiment [2]: A CellTox Green Cytotoxicity Assay to monitor cytotoxicity in HEK293 cells - 24 hour (AID 1224875). Also: series mostly up to about 77 µM; nearly all actives have a fitted effect of over 45% in size. The procedure, abridged:
as §1

Experiment [3] can be described thus: A CellTox Green Cytotoxicity Assay to monitor cytotoxicity in HepG2 cells - 16 hour (AID 1224876). Also: nearly all actives have a fitted effect of over 45% in size. Also: potency is read from the fitted curve at half-maximal effect. The method, boiled down:
(§2)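 Read-out is fluorescence of a cyanine dye excluded from live cells that stains DNA of dead HepG2 cells, with signal proportional to cytotoxicity. Plates were read at 0, 8, 16, 24, 32 and 40 h after compound addition.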

Experiment [4] in a line: A CellTox Green Cytotoxicity Assay to monitor cytotoxicity in HepG2 cells - 24 hour (AID 1224878). Also: nearly all actives have a fitted effect of over 45% in size. Also: potency is read from the fitted curve at half-maximal effect. The method, boiled down:
as §2

Experiment [5] is described as follows: A CellTox Green Cytotoxicity Assay to monitor cytotoxicity in HepG2 cells - 40 hour (AID 1224879). Also: nearly all actives have a fitted effect of over 40% in size. Also: potency is read from the fitted curve at half-maximal effect. The method, boiled down: as §2
The nature of experiment [6]: qHTS RealTime-Glo MT Cell Viability Assay in HEK293 cells - 0 hour (AID 1224880). The method, boiled down: (§3)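 Cells were seeded together with NanoLuc luciferase and a prosubstrate that viable cells reduce to a luciferase substrate. After a 5 h incubation at 37 C/5% CO2, compounds were added and luminescence was measured repeatedly during 40 h of treatment.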
(In general: qHTS replaces the single test concentration by a dilution series.)

A short description of experiment [7]: A CellTox Green Cytotoxicity Assay to monitor cytotoxicity in HEK293 cells - 32 hour (AID 1224881). Also: nearly all actives have a fitted effect of over 40% in size. Also: potency is read from the fitted curve at half-maximal effect. The procedure, abridged:
as §1

Experiment [8] is described as follows: A CellTox Green Cytotoxicity Assay to monitor cytotoxicity in HepG2 cells - 0 hour (AID 1224882). Also: nearly all actives have a fitted effect of over 35% in size. The procedure, abridged: as §2
Experiment [9] in a line: A CellTox Green Cytotoxicity Assay to monitor cytotoxicity in HEK293 cells - 8 hour (AID 1224884). Also: nearly all actives have a fitted effect of over 35% in size. The procedure, abridged: as §1
Experiment [10] is described as follows: qHTS RealTime-Glo MT Cell Viability Assay in HEK293 cells - 8 hour (AID 1224887). Also: top concentration of the series differs between compounds; nearly all actives have a fitted effect of over 50% in size. The procedure, abridged: as §3
Experiment [11] is described as follows: A CellTox Green Cytotoxicity Assay to monitor cytotoxicity in HEK293 cells - 16 hour (AID 1224888). Also: nearly all actives have a fitted effect of over 35% in size. The method, boiled down:
as §1

Experiment [12] is described as follows: qHTS RealTime-Glo MT Cell Viability Assay in HepG2 cells - 0 hour (AID 1224889). Also: nearly all actives have a fitted effect of over 50% in size. The method, boiled down:
(§4)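 Compound treatment began 5 h after plating HepG2 cells (600/well) with NanoLuc luciferase and prosubstrate. Plates stayed at 37 C for 40 h; luminescence was captured at six time points, 0 h through 40 h.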

Experiment [13] is described as follows: A CellTox Green Cytotoxicity Assay to monitor cytotoxicity in HepG2 cells - 8 hour (AID 1224890). Also: nearly all actives have a fitted effect of over 45% in size. The procedure, abridged:
as §2

Experiment [14] can be described thus: qHTS RealTime-Glo MT Cell Viability Assay in HepG2 cells - 32 hour (AID 1224877). Also: nearly all actives have a fitted effect of over 55% in size. Also: potency is read from the fitted curve at half-maximal effect. The procedure, abridged: as §4
A short description of experiment [15]: A CellTox Green Cytotoxicity Assay to monitor cytotoxicity in HepG2 cells - 32 hour (AID 1224883). Also: nearly all actives have a fitted effect of over 50% in size. Also: potency is read from the fitted curve at half-maximal effect. The procedure, abridged: as §2
The nature of experiment [16]: qHTS RealTime-Glo MT Cell Viability Assay in HepG2 cells - 16 hour (AID 1224885). Also: nearly all actives have a fitted effect of over 50% in size. Also: potency is read from the fitted curve at half-maximal effect. The method, boiled down:
as §4

Experiment [17] can be described thus: qHTS RealTime-Glo MT Cell Viability Assay in HEK293 cells - 24 hour (AID 1224886). The procedure, abridged:
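Quantitative high-throughput screen of the Tox21 10K library in HEK293: cells and RealTime-Glo reagents plated together, compound added at 5 h, luminescence monitored through 40 h at 37 C.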

Experiment [18] is described as follows: qHTS RealTime-Glo MT Cell Viability Assay in HepG2 cells - 8 hour (AID 1224873). Also: nearly all actives have a fitted effect of over 55% in size. Also: potency is read from the fitted curve at half-maximal effect. The procedure, abridged:
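HepG2 cells (600/well) mixed with RealTime-Glo MT reagent, settled 5 h at 37 C/5% CO2 before compound addition. Nonlytic NanoLuc luminescence from viable-cell prosubstrate reduction read repeatedly during 40 h treatment at 37 C.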

Values without a mark were called inactive. Results filed as inconclusive are left out. Activity calls are given as the source filed them. Calls follow the shape of the dose curve; as a rule, active = well fitted curve in the direction sought with a large enough effect in the repeat runs; inconclusive = weak or mixed curves; inactive = no such curve, though single readings can be large; an effect the other way counts as inactive or inconclusive.

As for `Cc1oc2c(NC(=O)c3c(Cl)cccc3Cl)cccc2c1C(C)(C)O`, the Potency entry in experiment [1], in experiment [2], in experiment [3], in experiment [4], in [6] and in [7] was “inactive” in each case. Moreover, the Potency result in experiment [8], in [9], in experiment [10], in [11], in [12] and in [13] was “inactive” each time. Also, in experiment [5], the Potency is 38.9 µM (active).

For the compound `CC(=O)OC[C@H]1O[C@@H](n2ncc(=O)[nH]c2=O)[C@H](OC(C)=O)[C@@H]1OC(C)=O`, the Potency result in experiment [1], in experiment [2], in experiment [3], in experiment [14], in [4] and in [5] was “inactive” in each case. The Potency entry in [6], in experiment [7], in experiment [8], in [15], in experiment [9] and in experiment [16] was “inactive” throughout. Moreover, the Potency entry in experiment [17], in experiment [10], in [11], in experiment [12] and in [13] was “inactive” throughout.

Regarding `COc1cc2nc(N(C)CCCNC(=O)C3CCCO3)nc(N)c2cc1OC` (stereo not drawn), the Potency result in experiment [1], in experiment [18], in experiment [2], in experiment [3], in experiment [14] and in experiment [4] was “inactive” throughout. Further, the Potency result in experiment [5], in [6], in [7], in [8], in experiment [15] and in experiment [9] was “inactive” each time. In addition, the Potency result in experiment [16], in experiment [10], in experiment [11] and in experiment [12] was “inactive” in each case.

Turning to `CC(C)C[C@H]1C(=O)N2CCC[C@H]2[C@]2(O)O[C@](NC(=O)[C@@H]3C=C4c5cccc6[nH]c(Br)c(c56)C[C@H]4N(C)C3)(C(C)C)C(=O)N12`, the Potency entry in [1], in experiment [2], in experiment [3], in experiment [4], in experiment [5] and in experiment [6] was “inactive” in each case. For the same compound, the Potency entry in [7], in experiment [8], in experiment [15], in [9], in experiment [11] and in experiment [12] was “inactive” throughout. In addition, the Potency in experiment [18], in experiment [14] and in experiment [16] was 13.2 µM (active) throughout.

`CCC(Cl)CCC(Cl)C(Cl)CC(Cl)C(Cl)C(Cl)CCl` (stereo not drawn): the Potency entry in [1], in experiment [2], in [3], in experiment [14], in experiment [4] and in [5] was “inactive” throughout. Moreover, the Potency entry in experiment [6], in experiment [7], in experiment [8], in experiment [15], in [9] and in experiment [16] was “inactive” throughout. Further, the Potency result in [17], in experiment [10], in [11], in [12] and in [13] was “inactive” throughout.

For the compound `CC(=O)c1ccc2c(c1)N(CCCN1CCC(CCO)CC1)c1ccccc1S2`, the Potency in [1] was 23.9 µM (active); in experiment [3], 21.3 µM (active); in experiment [4], 23.9 µM (active); in experiment [5], 23.9 µM (active); in experiment [7], 23.9 µM (active); in experiment [15], 23.9 µM (active). Also, the Potency result in experiment [18], in [2], in experiment [14], in [8], in experiment [9] and in [16] was “inactive” each time. Moreover, the Potency entry in experiment [11], in experiment [12] and in experiment [13] was “inactive” in each case.

In the case of `CCN(CC)CCOC(=O)C(c1ccccc1)C1CCCCC1` (stereo not drawn), in [1], the Potency was 21.3 µM (active).

For `Clc1ccc(Cn2c(CN3CCCC3)nc3ccccc32)cc1`, the Potency entry in [2], in experiment [3], in [14], in [4], in experiment [5] and in experiment [6] was “inactive” in each case. The Potency entry in experiment [7], in experiment [8], in experiment [15], in experiment [9], in experiment [16] and in experiment [11] was “inactive” each time. Further, the Potency result in [12] and in experiment [13] was “inactive” each time.
